# Compound activity as filed in PubChem.
# Hits are enriched below; roughly 2.4% of the tested compounds scored in any of these assays.
# D2 PAM-1: positive allosteric modulators of human D2 dopamine receptor. AID 624464. potentiation, % (concentration not given with the values). 0.23% of 360,000 active. DiscoveRx D2 beta-arrestin cells, luminescence, 90 min; 100% = 57 uM dopamine signal; in the data active = potentiation above about 50%; inconclusive = mostly about 30% to 49%
# Target sequence (P14416 whole entry, looked up): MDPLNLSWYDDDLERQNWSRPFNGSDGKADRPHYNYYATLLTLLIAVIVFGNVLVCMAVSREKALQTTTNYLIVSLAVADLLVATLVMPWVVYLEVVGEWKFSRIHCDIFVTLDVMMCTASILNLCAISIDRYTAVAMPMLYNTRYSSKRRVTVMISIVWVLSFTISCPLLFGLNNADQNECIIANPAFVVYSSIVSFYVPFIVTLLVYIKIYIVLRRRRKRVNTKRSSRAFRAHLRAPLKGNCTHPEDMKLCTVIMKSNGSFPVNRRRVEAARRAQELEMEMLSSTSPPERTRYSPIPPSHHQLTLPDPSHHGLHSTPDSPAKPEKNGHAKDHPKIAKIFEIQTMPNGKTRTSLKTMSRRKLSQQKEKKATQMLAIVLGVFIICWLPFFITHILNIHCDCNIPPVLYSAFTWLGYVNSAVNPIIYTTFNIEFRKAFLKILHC
#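 D2 cells co-treated with compound plus 50 nM dopamine (EC20) for 90 min at 37 deg C to detect potentiation. Beta-arrestin recruitment was read as enzyme-fragment luminescence after 1 h at ambient temperature. Full response was set by 57 uM dopamine.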
# D2 PAM-2: D2 dopamine receptor (human) potentiation; P14416; AID 485347; 0.34% of 340,000 active; HEK293 T-REx D2, calcium flux, EC20 dopamine potentiation; potentiation, % at 10 µM;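 active = potentiation over 3 SD above the plate norm, cut at about 30% in these data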; also: 0% is about no effect
#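 Primary screen. Calcium kinetics in induced HEK293 T-REx D2 cells: compound pre-addition 180 s, EC20 dopamine, 180 s more.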
# D2 ag-1: activates the human D2 dopamine receptor; 0.53% of 340,000 active; activation, % at 2 µM; P14416; AID 485358; HEK293 T-REx D2 cells, calcium flux agonist mode;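 active = activation over 3 SD above normal in the single-dose calcium agonist read, cut at about 30% in these data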; also: 0% is about no effect
#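 Agonism is scored from calcium flux in a force-coupled, inducible HEK293 cell line expressing D2, read kinetically for 180 s after compound addition against dopamine controls.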
# D2 ag-2: agonists of human D2 dopamine receptor (beta-arrestin); P14416; DiscoveRx PathHunter D2 beta-arrestin, luminescence, 90 min; 100% = 57 uM dopamine signal; activation, % (no concentration beside the values); 0.084% of 360,000 active; AID 624465; in the data active = activation above about 40%; inconclusive = between about 15% and that limit
#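 DiscoveRx PathHunter D2 beta-arrestin cells (2,100/well) attached overnight, then compound-stimulated 90 min at 37 C in HBSS/10 mM HEPES/0.1% Tween-20 buffer; beta-galactosidase complementation read by luminescence after 1 h at ambient temperature. Dopamine 57 uM final (EC100) as control.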
# D2 antag: antagonizes the human D2 dopamine receptor; P14416; HEK293 TREx D2 cells, calcium flux, dopamine EC80; inhibition, % at 10 µM; 2% of 340,000 active; AID 485344; in the data active = inhibition above about 30%; inactive = below that, where a call was filed; also: 0% is about no effect
#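 Overnight-induced (tetracycline, 30 C) HEK293 T-REx cells carrying force-coupled D2 receive a no-wash calcium dye, then compound, then EC80 dopamine at 180 s; signals are read kinetically throughout.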
# * hit, by the source's call; u = inconclusive; x = no result given.
SMILES,D2 PAM-1,D2 PAM-2,D2 ag-1,D2 ag-2,D2 antag
O=S(=O)(c1cccc(C(F)(F)F)c1)N1CCN(CC(O)COCc2ccccc2)CC1 (stereo not drawn),0,x,x,1,x
O=C(COC(=O)c1ccc(O)cc1)Nc1cc(C(F)(F)F)ccc1Cl,-4,-3,3,6,0
Cc1ccc([N+](=O)[O-])c(OCCN2CCc3ccccc3C2)c1,-3,-27,17,3,88*
Cc1oc2c(c1C(=O)c1ccccc1)C(=O)C(=O)c1ccccc1-2,12,0,3,u,-27
COC(=O)c1sccc1S(=O)(=O)N(CC(=O)Nc1c(C)cccc1C)c1ccc(C)c(C)c1,x,7,x,x,x
CCSc1nc2c(c(=O)[nH]c(=O)n2C)n1C/C=C(/C)Cl,4,48*,0,-1,3
CC1(C)C=C(c2ccc(C=O)s2)CC(C)(C)N1,-13,6,0,-1,34*
C=CCNC(=O)c1ccccc1Cl,-6,-2,0,0,40*
CC(C)c1ccccc1OCC(=O)N(C)CC(=O)Nc1ccc(F)cc1,-46,-22,0,-3,56*
CCCCC1=CC2=CC(=O)C(C)(OC(=O)CC)C(=O)C2=CN1Cc1ccc(OC)cc1 (stereo not drawn),-1,9,0,3,31*
CCCc1cnc2c(c1SCC(=O)N1CCC(C)CC1)c(=O)n(C)c(=O)n2C,x,-6,-1,x,x
CN(C)CC/C=C1/c2ccccc2Sc2ccc(Cl)cc21,-36,-26,-1,-6,103*
CCC(Nc1ccc(-c2nc(-c3cccnc3)no2)cc1[N+](=O)[O-])c1ccccc1 (stereo not drawn),x,1,1,x,x
CCC(C(=O)Nc1ccc(C(C)=O)cc1)n1c(C)c2cnn(-c3ccccc3)c(=O)c2c1C (stereo not drawn),x,-4,2,x,x
COc1ccc(-c2nn(-c3ccccc3F)cc2CNCCn2nc(C)cc2C)cc1,-14,-19,0,-4,37*
CCN(CC)c1ccc(NC(=O)c2cc(CN3CCCC3)on2)c(C)c1,x,-12,0,x,x
COc1ccc(NC(=O)CSc2nnc(N)s2)cc1S(=O)(=O)N1CCCCC1,-1,x,x,-2,x
COc1cc(CNCCN2CCOCC2)ccc1OCc1cccc(Cl)c1,-11,1,0,-1,42*
CCCc1cc(C(=O)Cc2ccccn2)c(O)cc1O,0,9,-1,-7,37*
O=C(CSc1ccc(Br)cc1)Nc1cccc(S(=O)(=O)N2CCOCC2)c1,5,-8,0,1,14
CCn1c(=O)n(CC)c2cc(N3CCCCC3)c(NC(=O)Nc3ccccc3Cl)cc21,x,5,4,x,x
Cc1cc(C)cc(NC(=O)C/C(N)=N/O)c1,9,-10,0,3,71*
O=C(CSc1nnc2scc(-c3ccc(Cl)cc3)n12)Nc1ccc(F)cc1,x,-13,x,x,x
C=CCN1C(=O)CN=C1Nc1ccc(F)cc1,-5,-33,1,0,54*
COc1cc(NC(=O)c2nn(C)c3c2COc2ccccc2-3)cc(OC)c1OC,x,1,1,x,x
SMILES,D2 PAM-1,D2 PAM-2,D2 ag-1,D2 ag-2,D2 antag
Cc1nc2oc3ccccc3c(=O)c2c(=O)n1Cc1ccccc1,-4,-9,1,-1,31*
CCOc1ccccc1CNC(=O)C1CCN(S(=O)(=O)c2c(C)noc2/C=C/c2ccccc2F)CC1,x,7,1,x,x
CC(NCC(=O)Nc1cc(S(=O)(=O)N2CCOCC2)ccc1N1CCOCC1)c1ccco1 (stereo not drawn),-2,8,1,5,64*
O=C(CCCN1C(=O)/C(=C\c2cccs2)SC1=S)Nc1ccc(C(=O)O)cc1,-3,x,x,-3,x
COc1ccccc1N1CCN(Cc2cc3c(cc2Br)OCCO3)CC1,-18,-27,-1,-18,104*
CCCCCn1c(=O)c(C(=O)c2ccccc2)nc2ccccc21,2,16,0,0,1
CCOC(=O)c1c(C)[nH]c(C)c1C(=O)COC(=O)c1ccc(S(=O)(=O)C(F)F)cc1,8,14,0,0,39*
Nc1cc(-c2ccccc2)ccc1O,98*,3,0,u,8
C[N+](C)(C)CCOC(=O)CCC(=O)OCC[N+](C)(C)C,1,x,x,-5,x
O=C(CNC(=O)c1ccccc1)N/N=C/c1cn[nH]c1-c1ccccc1,-6,-2,9,1,9
COC(=O)c1ccc(NC(=O)CN2CCCN(Cc3ccc(Cl)cc3)S2(=O)=O)cc1,x,11,1,x,x
C=CCNC(=O)c1cc(Cl)ccc1[N+](=O)[O-],-32,-4,1,-1,-3
CCC(Oc1ccc(F)cc1)C(=O)Nc1nc(-c2ccc(F)cc2)ns1 (stereo not drawn),x,-19,x,x,x
COc1cccc(C(=O)NCc2cn3ccccc3n2)c1,x,4,0,x,x
CCOC(=O)N1CCN(CC(O)COCc2ccc(Cl)cc2)CC1 (stereo not drawn),-11,15,1,-1,-8
CCOc1ccc(Cc2onc3c2C(=O)CC(C)(C)C3)cc1OCC,3,38*,-1,1,1
O=C(c1ccccc1)N1N=C(C(F)(F)F)CC1(O)c1ccccc1 (stereo not drawn),-12,4,-2,1,-2
CCCCN(CC)CCCn1cnc2c([nH]c3ccc(Cl)cc32)c1=O,x,7,3,x,x
O=C1N/C(=C/c2ccc(N3CCOCC3)o2)C(=O)N1c1cccc(Cl)c1,-4,-5,2,-3,-6
Cc1c(NC(=O)COc2ccc3ccccc3c2)c(=O)n(-c2ccccc2)n1C,-3,35*,0,-3,7
O=C(NCCOc1ccccc1F)c1cccc(S(=O)(=O)N2CCN(c3ccccc3)CC2)c1,29,5,2,3,35*
CCOC(=O)C1CCN(Cc2ccc(C(=O)OC)cc2)CC1,-18,-24,0,2,-9
Cc1ccc(-c2csc(N/N=C/c3ccco3)n2)c(C)c1,56*,2,0,12,0
